Assay outcomes from PubChem BioAssay.
KDM5B inh = KDM5B demethylase inhibition; Q9UGL1; KDM5B demethylase, FDH-coupled NADH fluorescence (FDH is formaldehyde dehydrogenase); Potency, µM (highest dose often 57.7 µM), actives largely listed as inhibitors; 2.6% of 220,000 active; active means well fitted inhibition curve with a large enough effect; further: 0% is about no effect; nearly all actives have a fitted effect of over 70% in size
Target sequence (Q9UGL1 whole entry, looked up): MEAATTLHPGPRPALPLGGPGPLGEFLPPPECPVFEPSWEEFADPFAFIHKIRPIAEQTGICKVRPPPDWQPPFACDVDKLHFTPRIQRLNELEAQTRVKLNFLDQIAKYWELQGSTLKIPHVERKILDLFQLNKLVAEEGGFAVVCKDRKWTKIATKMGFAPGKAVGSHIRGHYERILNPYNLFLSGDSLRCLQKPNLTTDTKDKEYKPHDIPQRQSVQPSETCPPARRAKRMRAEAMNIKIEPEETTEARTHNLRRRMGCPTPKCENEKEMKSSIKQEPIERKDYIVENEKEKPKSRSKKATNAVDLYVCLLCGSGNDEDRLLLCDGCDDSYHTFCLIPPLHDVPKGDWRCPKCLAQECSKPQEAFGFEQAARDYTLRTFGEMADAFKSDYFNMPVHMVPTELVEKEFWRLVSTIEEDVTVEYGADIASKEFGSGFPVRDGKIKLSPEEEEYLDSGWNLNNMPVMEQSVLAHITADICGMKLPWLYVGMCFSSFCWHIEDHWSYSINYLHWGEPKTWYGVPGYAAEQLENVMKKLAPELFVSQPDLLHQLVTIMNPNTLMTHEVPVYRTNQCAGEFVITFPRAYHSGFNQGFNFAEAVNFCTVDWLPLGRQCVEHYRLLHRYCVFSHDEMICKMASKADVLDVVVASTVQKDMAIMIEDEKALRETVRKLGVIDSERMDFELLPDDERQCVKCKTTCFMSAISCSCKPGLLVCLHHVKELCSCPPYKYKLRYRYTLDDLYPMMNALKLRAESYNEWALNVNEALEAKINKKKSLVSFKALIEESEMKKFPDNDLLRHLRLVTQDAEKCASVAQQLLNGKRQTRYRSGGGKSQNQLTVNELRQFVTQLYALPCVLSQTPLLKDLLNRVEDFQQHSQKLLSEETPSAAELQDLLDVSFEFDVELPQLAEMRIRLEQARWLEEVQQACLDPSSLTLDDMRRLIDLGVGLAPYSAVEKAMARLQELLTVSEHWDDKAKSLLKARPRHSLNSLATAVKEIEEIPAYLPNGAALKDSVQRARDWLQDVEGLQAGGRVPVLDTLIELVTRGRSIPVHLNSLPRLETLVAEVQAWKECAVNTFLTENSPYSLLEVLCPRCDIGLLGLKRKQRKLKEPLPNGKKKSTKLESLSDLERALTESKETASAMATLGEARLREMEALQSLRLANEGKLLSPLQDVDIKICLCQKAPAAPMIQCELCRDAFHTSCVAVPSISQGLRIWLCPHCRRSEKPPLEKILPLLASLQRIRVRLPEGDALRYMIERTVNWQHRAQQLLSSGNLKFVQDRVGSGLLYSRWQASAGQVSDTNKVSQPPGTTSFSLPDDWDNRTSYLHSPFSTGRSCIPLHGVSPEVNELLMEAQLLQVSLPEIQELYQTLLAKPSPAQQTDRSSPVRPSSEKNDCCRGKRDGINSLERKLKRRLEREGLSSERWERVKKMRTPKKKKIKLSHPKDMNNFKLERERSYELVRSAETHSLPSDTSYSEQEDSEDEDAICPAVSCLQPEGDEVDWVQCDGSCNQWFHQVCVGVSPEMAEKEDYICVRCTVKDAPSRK
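Here, H3K4me3 peptide (12.5 µM in substrate mix) is demethylated by KDM5BΔAP, 200 nM final, after 10 min compound exposure. Formaldehyde product is coupled through FDH (0.25 U/mL in mix) to NADH fluorescence; 30-min ΔRFU feeds dose-response curves.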
The depositor's hits bear a star. This is one part of a sample in which hits are shown more often than they occur. Potency means the concentration at half of the fitted maximal effect.

Screening COc1cccc(-c2cn3c(n2)N(C(=O)C2CCC2)CCC3)c1 returned KDM5B inh inactive.
For Cc1ccc(CNC(Cc2c[nH]c3ccccc23)C(=O)O)cc1 (stereo not drawn) the results were KDM5B inh inactive.
Screening COc1ccc(C(=O)N2CCCN(c3nc4ncccc4o3)CC2)cc1 returned KDM5B inh inactive.
`CNc1ncccc1C(=O)N1CCc2nc(-c3cn[nH]c3)[nH]c2C1` gave KDM5B inh 28µM*.
Screening CC1(COc2cccnc2)COc2ccc(C(=O)NCCc3ccccc3)cc2N1 (stereo not drawn) returned KDM5B inh 35µM*.
Cc1ccc(C(=O)N2CCCC3(C2)NC(=O)N(Cc2cccc(Cl)c2)C3=O)cc1F (stereo not drawn) was read as KDM5B inh inactive.
Screening CCn1cnnc1CCNC(=O)c1cc(-c2ccc(C)cc2)nc2ccccc12 returned KDM5B inh 28µM*.
Screening Cc1noc(-c2ccc3c(c2)OCO3)c1C(=O)NCCCCc1ccccc1 returned KDM5B inh 28µM*.
Screening O=C(Nc1ccc(F)cc1)C1CCCN1c1nc2ncccc2o1 (stereo not drawn) returned KDM5B inh inactive.
`c1csc(CN2Cc3[nH]cnc3C[C@H]2c2nc(-c3ccc4ccccc4c3)no2)c1` gave KDM5B inh 28µM*.
Screening COc1cccc(NCc2cc(=O)oc3cc(OC)ccc23)c1 returned KDM5B inh inactive.
Screening CCCCCC/C(=N\NC(N)=O)c1ccccc1 returned KDM5B inh inactive.
For COCC1CN(C(C)=O)CC12CCN(C(=O)c1ccccc1OC)CC2 (stereo not drawn) the results were KDM5B inh inactive.
Screening CC(NCc1ccc(-c2ccc(F)cc2)o1)c1ccccc1 (stereo not drawn) returned KDM5B inh inactive.
Screening O=C(NCC1CC1)c1nc2c(o1)CCN(Cc1cccc(F)c1)CC2 returned KDM5B inh inactive.
For O=C(NCc1ccc(Cl)cc1)[C@@H]1Cc2nc[nH]c2CN1Cc1ccc(Cl)cc1 the results were KDM5B inh inactive.
`C[C@@H]1C(=O)O[C@H]2[C@H]1CC[C@@]1(C)Cc3sc(NC(=O)CN(C)C)nc3[C@@H](C)[C@H]21` gave KDM5B inh inactive.
O=C1CC(c2noc(-c3ccoc3)n2)CN1C1CCCCC1 (stereo not drawn) was read as KDM5B inh inactive.
CN1C[C@@H](NC(=O)Nc2cccc(C#N)c2)C[C@H]1c1nc(-c2ccc(Cl)cc2)no1 was read as KDM5B inh inactive.
Screening Cc1ccc(C)c(NC(=O)C(C)SCCO)c1 (stereo not drawn) returned KDM5B inh inactive.
COc1ccc(NC(=O)NCc2cccn2Cc2cccc(F)c2)cc1OC was read as KDM5B inh inactive.
For COc1ccc(OC)c(CNCc2cccn2-c2nnc(N3CCOCC3)s2)c1 the results were KDM5B inh inactive.
Screening Cc1ccc(-n2cc(C(=O)N3CCC(NC(=O)OC(C)(C)C)CC3)nn2)cc1C returned KDM5B inh inactive.
For COc1cc(CNC(=O)CCc2ccncc2)ccc1OC1CCCC1 the results were KDM5B inh inactive.
For Cc1ccc(Nc2c(-c3ccc(N4CCOCC4)cc3)nc3ncccn23)cc1 the results were KDM5B inh inactive.
Screening O=C(Nc1ccc(CC(=O)N2CCOCC2)cc1)c1cccc(Cl)c1 returned KDM5B inh inactive.
`N[C@H]1CCC[C@@H](C(=O)NCc2nc(-c3cccc(F)c3)c(-c3ccccn3)[nH]2)C1` gave KDM5B inh inactive.
Screening CN1CCCN(C(=O)CCC[C@@H]2[C@H]3CCCN4CCC[C@@H](CN2Cc2cccnc2)[C@@H]34)CC1 returned KDM5B inh 22µM*.
O=C(Cn1c(=O)nc(-c2ccccc2)c2ccccc21)NCCc1ccc(Cl)cc1 was read as KDM5B inh inactive.
`CCc1ccc(S(=O)(=O)N2CCSC2c2ccc(OC)c(Br)c2)cc1` (stereo not drawn) gave KDM5B inh inactive.
`O=C(CSc1ncc(-c2ccc(F)cc2)o1)Nc1cccc(F)c1` gave KDM5B inh inactive.
CCCNC(=O)COC(=O)c1ccc2nc(C)c(C)nc2c1 was read as KDM5B inh inactive.
N#C/C(=C/c1ccc(OC(F)F)cc1)C(=O)c1c[nH]c2cc(F)ccc12 was read as KDM5B inh inactive.
C=CCSC1=N/C(=C\C=C\c2ccc(OC)cc2)C(=O)S1 was read as KDM5B inh inactive.
Cc1ccc(Cn2c(SCCC(C)C)nc3c2c(=O)[nH]c(=O)n3C)cc1 was read as KDM5B inh inactive.
Screening COc1cc(Cl)ccc1C(=O)NCc1nnc2c(-c3nc(C4CC4)no3)cccn12 returned KDM5B inh inactive.
O=C(O)C(c1c[nH]c2cc(Cl)ccc12)N1CCN(C/C=C/c2ccccc2)CC1 (stereo not drawn) was read as KDM5B inh inactive.
`CSc1ncc(C(=O)Nc2ccccc2C)c(-c2ccccc2)n1` gave KDM5B inh inactive.
Cc1cccc(OC[C@H]2C[C@@H](NC(=O)c3ccccc3)[C@H](O)[C@@H]2O)n1 was read as KDM5B inh 35µM*.
For CSc1ccccc1NC(=O)COC(=O)CNC(=O)CC12CC3CC(CC(C3)C1)C2 the results were KDM5B inh inactive.
Screening Cc1ccc(C23CC4CC(CC(C(=O)Nc5ccc(Cl)c(Cl)c5)(C4)C2)C3)cc1 returned KDM5B inh inactive.
For NC(=O)CO[C@@H]1CO[C@H]2[C@@H]1OC[C@@H]2NC(=O)Nc1ccccc1 the results were KDM5B inh inactive.
`Cc1cc(C)c(CNC(=O)c2nc(-c3ccccc3C#N)cc3c2ccn3C(C)C)c(=O)[nH]1` gave KDM5B inh inactive.
`C[C@@H]1C(=O)O[C@H]2[C@H]1CC[C@@]1(C)Cc3sc(Nc4ccc(C(=O)O)cc4)nc3[C@@H](C)[C@H]21` gave KDM5B inh 35µM*.
COC(=O)c1cnc(NC(=O)C(NC(=O)c2ccccc2Br)C(C)C)s1 (stereo not drawn) was read as KDM5B inh inactive.
Screening O=C(c1cc(Cl)ccc1F)N1CCN(Cc2nnnn2C2CC2)CC1 returned KDM5B inh inactive.
For COc1ccc(-c2cc(N3CCCN(C(=O)c4ccc(OC)c(F)c4)CC3)n[nH]2)cc1 the results were KDM5B inh inactive.
C#CCNC(=O)c1nc(C(C)(C)C)c2ccccn12 was read as KDM5B inh 112µM*.
O=C(O)Cn1cc(C(C(=O)O)N2CCN(CC(=O)N3CCCC3)CC2)c2ccc(F)cc21 (stereo not drawn) was read as KDM5B inh inactive.
O=C(Nc1cccc(OC(F)(F)F)c1)[C@@H]1COCC(=O)N1Cc1ccc(F)cc1 was read as KDM5B inh inactive.
`CCc1nc2c(=O)n(CC(=O)NCc3ccco3)nc(C)c2s1` gave KDM5B inh inactive.
For COc1cc(F)ccc1-c1nccc2c(=O)cc(N(C)C3CCOCC3)oc12 the results were KDM5B inh 40µM*.
For O=C(NCc1ccc(F)cc1)c1nc(-c2cc(Cl)cc(Cl)c2)c2ccccn12 the results were KDM5B inh inactive.
`COc1cccc([C@H]2CN(C(=O)CCn3ccc(=O)[nH]c3=O)C[C@@H]2N)c1` gave KDM5B inh inactive.
Screening COc1ccccc1C(=O)NCC1Cn2cccc2C(=O)N1C (stereo not drawn) returned KDM5B inh inactive.
`Cc1cc(C)c2c(-n3cccc3)nn(CC(=O)Nc3cc(Cl)ccc3C)c2n1` gave KDM5B inh inactive.
`NC(=O)C(O)(c1ccccc1)c1ccccc1` gave KDM5B inh inactive.
Screening Cc1nn(C(C)C)c(C)c1NC(=O)c1cc2occc2n1Cc1ccc(Cl)cc1 returned KDM5B inh inactive.
Screening Clc1ccc(-c2nnc([C@H]3CCN(C4CCCCC4)C3)o2)cc1 returned KDM5B inh 25µM*.
Screening O=C1COc2ccc(Oc3ccccc3)nc2CN1Cc1ccccc1 returned KDM5B inh inactive.
